Bioassay records deposited in PubChem by several laboratories.
Sampled rows, rich in hits. Any-hit rate of the full collection: about 3.8%.
HSP90 refold inh: blocks HSP90-mediated luciferase refolding in reticulocyte lysate; inhibition, % at 5.6 µM; actives 0.91% (n = 290,000); Rabbit reticulocyte lysate, luciferase refolding luminescence, 3 h;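 active means inhibition above the screen-wide mean plus 3 SD, computed separately per campaign, cut at about 16% in these data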;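 further: 0% = DMSO wells and 100% = 60 µM geldanamycin wells; inhibitors lower the luminescence because luciferase stays unfolded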
HSF-1 act: increases HSF-1 driven luciferase reporter signal. actives 1.7% (n = 300,000). NIH3T3-HGL HSF-1 luciferase reporter, MG132, 8 h; 100% = twice DMSO control signal. AID 504408. activation, % at 9 µM;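 active means mean replicate activation of at least 50% with a set share of replicates each reaching 50%; inconclusive means only one of those two conditions met; inactive means mean below 50% and too few replicates reaching it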;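 further: 0% = median of the neutral control wells and 100% = twice that signal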
pCIP destab: lowers stability of the mouse p/CIP coactivator protein | Q05BA5 | F442A p/CIP-EGFP cells, EGFP fluorescence, 16 h | decrease of EGFP signal, % at 10 µM | actives 0.01% (n = 290,000) | AID 1984;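 active means EGFP signal decrease of at least 30% at 10 µM or well 3 SD below plate mean, unless failing retest; inactive means the rest, including hits failing retest or dose response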
Target sequence (Q05BA5 1-1403): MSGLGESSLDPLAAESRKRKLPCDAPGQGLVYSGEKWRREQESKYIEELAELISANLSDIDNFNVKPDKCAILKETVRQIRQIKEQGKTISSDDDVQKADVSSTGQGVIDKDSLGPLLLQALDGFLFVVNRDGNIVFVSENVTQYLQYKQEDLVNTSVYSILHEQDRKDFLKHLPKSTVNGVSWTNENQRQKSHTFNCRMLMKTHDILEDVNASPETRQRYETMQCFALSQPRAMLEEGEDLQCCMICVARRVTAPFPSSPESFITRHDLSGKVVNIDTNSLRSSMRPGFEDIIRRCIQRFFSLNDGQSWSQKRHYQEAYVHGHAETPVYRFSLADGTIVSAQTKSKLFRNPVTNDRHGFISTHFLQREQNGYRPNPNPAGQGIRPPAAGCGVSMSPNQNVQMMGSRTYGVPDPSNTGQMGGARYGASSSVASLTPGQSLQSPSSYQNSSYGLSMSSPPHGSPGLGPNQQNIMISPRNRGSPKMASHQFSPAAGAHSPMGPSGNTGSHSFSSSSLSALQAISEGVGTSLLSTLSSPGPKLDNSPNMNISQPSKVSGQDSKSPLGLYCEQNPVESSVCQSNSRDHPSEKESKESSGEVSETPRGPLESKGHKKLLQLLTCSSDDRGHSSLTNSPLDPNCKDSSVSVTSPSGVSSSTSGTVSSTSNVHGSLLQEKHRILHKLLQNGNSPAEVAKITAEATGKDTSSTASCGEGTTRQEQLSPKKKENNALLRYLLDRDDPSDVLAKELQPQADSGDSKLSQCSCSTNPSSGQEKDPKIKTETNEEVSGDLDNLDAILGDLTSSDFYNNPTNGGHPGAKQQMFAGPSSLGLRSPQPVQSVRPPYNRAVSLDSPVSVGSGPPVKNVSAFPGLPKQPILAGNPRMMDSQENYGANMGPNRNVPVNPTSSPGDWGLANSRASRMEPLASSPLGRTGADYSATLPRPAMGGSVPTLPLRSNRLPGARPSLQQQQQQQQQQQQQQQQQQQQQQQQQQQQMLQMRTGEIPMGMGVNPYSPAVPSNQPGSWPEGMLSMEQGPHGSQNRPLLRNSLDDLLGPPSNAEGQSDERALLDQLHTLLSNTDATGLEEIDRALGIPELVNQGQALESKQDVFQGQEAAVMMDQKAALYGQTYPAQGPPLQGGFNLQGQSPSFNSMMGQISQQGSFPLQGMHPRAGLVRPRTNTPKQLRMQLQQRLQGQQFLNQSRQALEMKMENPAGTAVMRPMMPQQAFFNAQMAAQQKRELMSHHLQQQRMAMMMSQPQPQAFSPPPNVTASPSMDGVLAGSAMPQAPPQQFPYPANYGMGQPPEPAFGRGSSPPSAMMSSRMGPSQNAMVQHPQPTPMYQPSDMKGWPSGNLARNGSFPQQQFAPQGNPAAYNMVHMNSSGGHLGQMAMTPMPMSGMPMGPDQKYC
Hsp70 act: transcriptional activators of Hsp70. HeLa Hsp70 promoter luciferase reporter, luminescence; scaled: vehicle 0, proteasome-inhibitor control 100%. actives 0.04% (n = 200,000). AID 1203. activation, % at 10 µM;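 active means activation above the mean across all tested compounds plus 3 SD, cutoff set per campaign, cut at about 5.5% in these data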;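 further: 100% = MG132 at 30 µM as the positive control and 0% = DMSO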
NALP1 inh: NALP1 inhibition; S. cerevisiae NALP1/ASC/caspase-1 growth, X-gal OD620, 72 h; inhibition, % at 10 µM; actives 0.61% (n = 280,000); in the data active means inhibition mostly above about 24%, no sharp cut-off; inactive means mostly below about 32%
HSF1 inhib: HSF1 inhibition; NIH3T3-HGL HSE-luciferase, MG132-induced, luminescence 8 h; active compounds read low; activity change, negative = inhibition, % at 7.5 µM (by protocol); actives 0.77% (n = 300,000);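 active means more than half of replicate wells show activity change below -50%, luminescence cut by over half; inconclusive means some wells, but at most half, below -50%; inactive means no replicate well below -50%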;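 further: luciferase reports HSF-1 transcriptional activity via heat shock element; 0% = median of DMSO wells and -100% = zero luminescence signal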
An asterisk follows results filed as active; u = inconclusive; x = no result given.

SMILES	HSP90 refold inh	HSF-1 act	pCIP destab	Hsp70 act	NALP1 inh	HSF1 inhib
Cc1cc(C)c(C)c(OCC(O)CN2CCN(c3ccccn3)CC2)c1 (stereo not drawn)	-4	6	-6	x	36	-7
CCOC(=O)c1c(NC(=O)c2ccccc2)sc2c(O)c(CN(CC)CC)ccc12	-1	-75	-8	0	1	-73*
CCc1cccc(NC(=O)c2cccc(S(=O)(=O)N3CCN(C)CC3)c2)c1	-5	78*	-2	x	19	33
C/C(=N/NC(=O)c1ccc2c(c1)OCO2)c1cccc([N+](=O)[O-])c1	0	12	-12	x	11	8
Clc1ccccc1Cn1nc(-c2ccccc2)nc1-c1ccccc1	1	24	-15	0	3	22
C=CCN1C(=O)C(Cc2ccccc2)S/C1=N/N=C/c1cccs1 (stereo not drawn)	-3	5	-3	0	2	8
Cc1ccc(O)c(C(=O)/C=C/c2ccc3c(c2)OCCCO3)c1	-1	448*	6	0	31	278
NC(=O)CC[C@@H]1NC(=O)C(Cc2ccc(O)cc2)NC(=O)c2cc([N+](=O)[O-])cc(F)c2NCCC[C@@H](C(N)=O)NC1=O (stereo partly drawn)	-3	x	1	0	13	x
CCc1nn(CC(=O)N2CCC(C(N)=O)CC2)c(=O)c2cc3occc3n12	-1	-75	4	x	-5	-67*
COc1ccc2nc3cc(Cl)ccc3c(Nc3cc(C(C)C)c(O)cc3C)c2c1	5	187*	3	x	27	146
Cc1cc(C)nc(NC(=O)c2c(F)c(F)c(F)c(C(=O)Nc3cc(C)cc(C)n3)c2F)c1	x	62*	x	x	x	19
O=C(Nc1ccc(-c2nc3cc(Cl)ccc3o2)cc1)C1CCCO1 (stereo not drawn)	-3	6	2	0	-2	13
Cc1occc1C(=O)N=Nc1c(O)[nH]c2ccc(Br)cc12	-1	50*	-12	0	30	20
O=C(O)Cc1ccc(NC(=O)Nc2ccc(Br)cc2)cc1	0	-12	6	0	32*	-5
CC1CCN(CCCNC(=O)COc2cc(=O)n(C)c3ccccc23)CC1	-3	57*	6	0	8	21
c1cc2c(cc1C1CCCN1)OCCCO2 (stereo not drawn)	4	-77	-4	0	24	-71*
CCOC(=O)c1cn[nH]c1C(F)(F)F	1	57*	-4	x	0	26
CCCCn1cc(S(=O)(=O)c2ccccc2)c(=O)c2cc(C)ccc21	-1	-80	11	x	14	-74*
COc1cccc(OC)c1C(=O)NC(=O)NNc1cc(C(F)(F)F)cc(C)n1	-1	14	-5	x	2	8
CCOCCCNC(=S)Nc1ccc2nc(N3CCOCC3)cc(C)c2c1	4	125*	7	x	-14	76
COc1ccccc1OCc1nnc(SCCN2CCOCC2)o1	1	58*	-14	0	10	21
COc1ccccc1C(CNC(=O)c1ccc(-c2ccccc2Cl)o1)N1CCCC1 (stereo not drawn)	x	2	x	x	x	-5
O=C(O)c1cc(Cl)c(Cl)cc1C(=O)Nc1cccc2cccnc12	-2	-17	-5	0	16	-3
COc1cc(OC)cc(-c2nnc(NC(=O)c3ccc4c(c3)OCCO4)o2)c1	-2	-12	-5	x	-1	-6
COc1cc(OC)c2cc(C(=O)N[C@@H](Cc3ccccc3)C(=O)O)n(C)c2c1	-5	-2	8	x	7	-1
SMILES	HSP90 refold inh	HSF-1 act	pCIP destab	Hsp70 act	NALP1 inh	HSF1 inhib
CSc1nc2ccccc2n1CC(=O)Nc1ccccc1	5	17	-13	0	-1	-2
COc1ccc(C2c3ccc(O)cc3Oc3ncn(CCCO)c(=N)c32)cc1 (stereo not drawn)	-2	51*	15	x	14	21
CCC1CCCCN1C(=O)COC(=O)c1cc2ccccc2cc1O (stereo not drawn)	-2	83*	-5	0	15	46
CC1CCN(C(=O)CSc2ccc(-c3ccc4c(c3)OCCO4)nn2)CC1	-2	8	13	x	-4	-3
O=C(c1ccccc1)c1ccncc1	0	-3	-4	0	5	-3
Cc1cccc(NC2SC(=O)NC2=O)c1 (stereo not drawn)	3	-2	2	0	21	-8
Cc1cc(C(=O)Cn2nc(C(=O)O)c3ccccc3c2=O)c(C)n1C1CC1	6	13	0	0	4	2
O=C(CNC(=O)Cc1ccc(Cl)cc1)NCc1ccco1	0	-8	10	0	-8	-3
O=C(c1cc(-c2ccc(F)cc2)on1)N1CCCCCC1	17*	6	-22	x	36	5
O=C(CN1CCN(c2ccccc2)CC1)Nc1c(C(=O)C2CC2)oc2ccccc12	1	-2	5	0	-5	-5
CCOc1ccc(NC(=O)CN(C)C(=O)c2ccccc2CCc2ccccc2)cc1OCC	x	-2	x	x	x	-2
CCOC(=O)c1sc(NC(=O)CSc2nnnn2-c2ccccc2)nc1C	-2	44	-6	-1	17	-5
CCOc1cc(C(c2c(C)[nH][nH]c2=O)c2c(C)[nH][nH]c2=O)cc(Br)c1OC	-2	-76	-13	x	18	-69*
Cc1cccc(Oc2coc3cc(OC(=O)c4cccs4)ccc3c2=O)c1	1	59*	-30	0	10	29
CC(C)(C)c1ccc2c(c1)OC(C(=O)N/N=C\c1ccncc1)CO2 (stereo not drawn)	5	-2	-18	x	21	2
COc1ccc(OC)c(/C=N/Nc2nc(C)cc(=O)[nH]2)c1	-2	9	0	x	7	0
Cc1cc(/C=C(/C#N)c2cccc(F)c2)c(C)n1-c1cccnc1	2	x	-8	0	1	x
Cc1ccc(N=C2SCCCN2C(=O)C2=COCCO2)cc1Cl	x	-8	x	x	x	-2
CS(=O)(=O)c1ccc(Cl)c(NC(=O)CCl)c1	3	36	-2	1	-3	10
CC(C)CCN1C(Nc2ccccc2)=NC[C@@H]1C	-2	-12	-11	x	7	-5
O=C(O)c1cc2c(s1)-c1ccccc1OC2	1	1	-16	0	11	3
CCOc1ccc(OCc2ccc(C(=O)NN)o2)cc1	16*	24	3	x	11	8
S=C(NCCSCc1ccc(Cl)c(Cl)c1)Nc1ccccc1	4	101*	x	0	x	59
Cc1ccccc1NS(=O)(=O)c1ccc2c(c1)NC(=O)CO2	4	61*	-2	0	2	8
